# ± gives the standard deviation.
# System: EfPiwi piRISC loaded with L1MC piRNA (26 nt)
# Experiment: pre-steady-state target cleavage rate (min^-1); auxiliary factor: 500 nM Ephydatia muelleri Gtsf1; guide: L1MC piRNA 5'p-UAACUAAAUACUAUGCAAGCUGUAGG; MIWI and MILI are mouse PIWI proteins and EfPiwi is from a freshwater sponge; tags in brackets are library labels; higher = faster piRNA-guided slicing of the target
# Procedure, shortened: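 The pre-steady-state cleavage rate was calculated from a burst-and-steady-state fit. Data came from Cleave-'n-Seq, in which […] transcribed, DNA-blocked target RNA library was mixed with 1 nM active affinity-purified piRISC carrying one synthetic guide, with or without 500 nM GTSF1 partner protein, in HEPES–potassium acetate buffer at 33 °C for 0–8 or 0–960 min. Uncleaved targets were sequenced and normalised to depth and to weakly complementary targets, three trials were pooled, and k3 was capped at 0.0001 min^-1.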
row,Sequence,pre-steady-state target cleavage rate
1,UCCUCCUACAGCUUGCUUAGUAUUUAGUAA,0.00594 ± 0.0027
2,UCCUGGAACAGCUUGCAUAGUAUUUGAGUUA,0.00552 ± 0.0019
3,UCCUGGAUCAGCUUAGCAUAGUAUUUAGUUA,0.0874 ± 0.019
4,UCCUGGUACAGCUUGCAUAGUAUUAUGUUA,0.00349 ± 0.0025
5,UCCUGGAUGAGCUAUGCAUAGUAUUUAGUUA,0.0256 ± 0.0076
6,UCCUGCAACAGCUUGCAAAGUAUUUAGUUA,0.022 ± 0.0052
7,UCCUGGAUGUCCUUGCAUAGUAUUUAGUUU [g2:g19:cont:t1U],0.00601 ± 0.0034
8,UCCUGCUACUGCUUGCAUAGUUUUUAGUUA,0.00399 ± 0.0017
9,UCCUGGAUCAGCUUGCAUAGUAUUUAGGUUA,0.00516 ± 0.0024
10,UCCUGGAUGUGCUAUGCAUAGUAUUUAGUUA,0.0103 ± 0.0036
11,UCCUGCUUCAGCUUGCAUAGUAUUUAGUAA,0.00811 ± 0.0033
12,UCCUGCUACAGCUUGCAUACUAUUUAGUUA,0.00755 ± 0.0026
13,UCCUGGUACAGCUUGCAUAGUAUAAUGUUA,0.00312 ± 0.0026
14,UCCUGCUACAGCUUGCAUAGUAUUCAGUUA,0.00508 ± 0.0017
15,UCCUGGAACAGCUUCAUAGUAUUUAGUUA,0.0107 ± 0.0034
16,UCCUCCUACAGCUUGCAUAGUAUCUUAGUUA,0.0254 ± 0.011
17,UCCUGCUUCAGCUUGCAUAGUAUUAAGUUA,0.00492 ± 0.0016
18,UCCUCCUACAGCUUACAUAGUAUUUAGUUA,0.106 ± 0.028
19,UCCUGGAUGUGCUGUGCAUAGUAUUUAGUUA,0.00568 ± 0.0024
20,UCCUGGAACUGCUUGCUUAGUAUUUAGUUA,0.00646 ± 0.0033

row,Sequence,pre-steady-state target cleavage rate
1,UCCUGGAUGUGCAUGCAUAGUAUUUAGAAA,0.00304 ± 0.0022
2,UCCUGCUACAGCAUGGAUAGUAUUUAGUUA,0.00804 ± 0.0023
3,UCCUGGUUCAGCUUGCAUAGUAUAUAGUUA,0.00607 ± 0.0027
4,UCCUGGUACAGCUACCAUAGUAUUUAGUUA,0.00432 ± 0.0019
5,UCCUGGUAGAGCUUGCAUAGUUUUUAGUUA,0.0049 ± 0.0026
6,UCCUGGUACAGCUUGCAUAGUAGUUAGUUA,0.00515 ± 0.0021
7,UCCUGGAUCAGCUUGCAUAGUAUUAUGUUA,0.005 ± 0.0024
8,UCCUCAUACAGCUUGCAUAGUAUUUAGUUA,0.234 ± 0.064
9,UCCUGGAUGAGCAUGCAUAGUAUUUAGUAA,0.00596 ± 0.0037
10,UCCUGCUACAGCAUGCAUAGUAUUUAGUAA,0.00673 ± 0.0029
11,UCCUGCUACAGCUUGCUUAGUUUUUAGUUA,0.0055 ± 0.0019
12,UCCUGGAACAGCUUGCAUUGUAUUUAGUUA,0.00926 ± 0.0026
13,UCCUGGUACUGCUAGCAUAGUAUUUAGUUA,0.00467 ± 0.0022
14,UCCUGGAAGAGCUUGCAUAGUAUUUAGUUA,0.0725 ± 0.016
15,UCCUGGAACAGCUUGCAUAGUAUUUAGUUU [g2:g23:cont:t1U],0.0156 ± 0.0055
16,UCCUGGAUGUCGAUGCAUAGUAUUUAGUUUA,0.00642 ± 0.0029
17,UCCUGGAACAGCUUGCAUACUAUUUAGUUA,0.00571 ± 0.0014
18,UCCUGGAACAGCGUUGCAUAGUAUUUAGUUA,0.0162 ± 0.0046
19,UCCUGGUACAGCAUGCUUAGUAUUUAGUUA,0.00778 ± 0.0028
20,UCCUGGAACAGCUUGCUUUGUAUUUAGUUA,0.00396 ± 0.0025

# Source: the supplement of paper PMC10338343
